Values joined by “and” are separate entries in the source; they are usually repeats but may differ in a detail not shown here. Equal entries are not always repeated. Results filed as inconclusive are left out. A call without a number means that no potency is given here. Some compounds were tested as several samples or in several runs, with calls that do not always agree. Active and inactive are the calls of the source. Unless noted, calls follow the shape of the dose curve; as a rule, active = well fitted curve in the direction sought with a large enough effect in the repeat runs; inconclusive = weak or mixed curves; inactive = no such curve, though single readings can be large; an effect the other way counts as inactive or inconclusive.
Tests used:
[1] = qHTS assay to identify small molecule agonists of the estrogen receptor alpha (ER-alpha) signaling pathway in the presence of an antagonist - cell viability counter screen (AID 1259386);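 also: cells exposed to compounds for 22 h at 37 °C before the viability read; nearly all actives have a fitted effect of over 30% in size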; also: potency is read from the fitted curve at half-maximal effect
Summary of the method: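 The test measures whether compounds kill ER-alpha reporter cells (VM7Luc4E2) under antagonist co-treatment (ICI-182,780, 10.0nM). Fluorescence from CellTiter-Fluor is read after a 22hr exposure.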

[2] = molecular target: Progesterone receptor (Homo sapiens) (UniProt P06401); assay: qHTS assay to identify small molecule agonists of the progesterone receptor (PR) signaling pathway (AID 1346784; calls by dose curve; also: nearly all actives have a fitted effect of over 30% in size)
Summary of the method: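 PR-UAS-bla HEK 293T cells (beta-lactamase reporter under UAS) in 2% charcoal-stripped FBS, dosed with 23 nL compound after 6 hr, incubated 16hr at 37C. LiveBLAzer B/G FRET substrate added, fluorescence read after 2 hours.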

[3] = molecular target: Progesterone receptor (Homo sapiens) (UniProt P06401); assay: qHTS assay to identify small molecule antagonists of the progesterone receptor (PR) signaling pathway (AID 1346795; active = well fitted inhibition curve with a large enough effect in the signal ratio in the repeat runs, not every such curve was filed as active; the % refers to the signal ratio; also: potency is read from the fitted curve at half-maximal effect)
Summary of the method: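 PR-UAS-bla HEK293T cells with beta-lactamase reporter under UAS control, in 2% charcoal-stripped FBS, treated with compounds plus 1 nM promegestone (R5020, final) for 16 hr at 37C. Read-out: FRET beta-lactamase substrate fluorescence after 2 hr at room temperature.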

[4] = qHTS assay to identify small molecule antagonists of the progesterone receptor (PR) signaling pathway - cell viability counter screen (AID 1346798); also: nearly all actives have a fitted effect of over 50% in size; also: potency is read from the fitted curve at half-maximal effect
Summary of the method: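 PR-UAS-bla HEK293T cells, 3,000/well in 2% charcoal-stripped FBS medium, dosed with compounds plus R5020 agonist and incubated 16 h at 37C. Viability then measured in the same wells by CellTiter-Glo luminescence after 30 min at RT.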

[5] = qHTS assay to identify small molecule antagonists of the TGF-beta/Smad signaling pathway - cell viability counter screen (AID 1346824); also: nearly all actives have a fitted effect of over 50% in size; also: potency is read from the fitted curve at half-maximal effect
Summary of the method: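 SBE-bla HEK 293T cells were plated overnight at 37 C, then given compounds in DMSO plus TGF-beta1 (added as 0.25 ng/mL solution) for 5 hr. After the bla read, CellTiter-Glo was added to the same wells and luminescence read after 30 min at room temperature.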

[6] = qHTS assay to identify small molecule agonists of the TGF-beta/Smad signaling pathway - cell viability counter screen (AID 1346829); also: nearly all actives have a fitted effect of over 45% in size; also: potency is read from the fitted curve at half-maximal effect
Summary of the method: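 After overnight seating at 37 C and 5% CO2, reporter cells got compounds for 5 hr and FRET substrate for 2 hr; cell viability then came from CellTiter-Glo luminescence.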

[7] = qHTS assay to identify small molecule agonists of the TGF-beta/Smad signaling pathway (AID 1346859; active = well fitted activation curve with a large enough effect in the signal ratio in the repeat runs, not every such curve was filed as active; the % refers to the signal ratio; also: series mostly up to about 77 µM)
Summary of the method: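 SBE-bla HEK293T cells plated overnight, then compound exposure for 5 h at 37 C. Beta-lactamase reporter read with LiveBLAzer B/G FRET substrate after 2 h at room temperature, fluorescence at 405 nm excitation, 460/530 nm emission.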

[8] = molecular target: Thyrotropin-releasing hormone receptor (Homo sapiens) (UniProt P34981); assay: qHTS assay to identify small molecule antagonists of the thyrotropin-releasing hormone receptor (TRHR) signaling pathway (AID 1346877; active = well fitted inhibition curve with a large enough effect in the repeat runs, not every such curve was filed as active; also: series mostly up to about 51 µM)
Summary of the method: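 Overnight-plated (18 h, 37 °C) HEK293 cells expressing TRHR were dye-loaded 2 h, treated with compound, then stimulated with TRH at 1 nM final. Fluorescence intensity was captured every second for 3 min.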

[9] = molecular target: Thyrotropin-releasing hormone receptor (Homo sapiens) (UniProt P34981); assay: qHTS assay to identify small molecule agonists of the thyrotropin-releasing hormone receptor (TRHR) signaling pathway (AID 1346891; calls by dose curve; also: series mostly up to about 58 µM)
Summary of the method: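 HEK293 cells expressing TRHR plated 18 h at 37 C/5% CO2, calcium dye-loaded 2 h at 37 C, then compound added (agonist mode); kinetic calcium fluorescence read 3 min at 1 s intervals; 15 concentrations in triplicate.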

[10] = qHTS assay to identify small molecule agonists of the progesterone receptor (PR) signaling pathway - cell viability counter screen (AID 1346799; calls by dose curve; also: nearly all actives have a fitted effect of over 45% in size)
Summary of the method: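 Counter screen in the PR-UAS-bla HEK293T wells (2% charcoal-stripped FBS, 16 h compound exposure at 37 C) after the bla read. CellTiter-Glo added, 30 min at room temperature, luminescence read as cell viability.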

Thyrotropin-releasing hormone receptor (Homo sapiens), sequence (P34981 whole entry, looked up): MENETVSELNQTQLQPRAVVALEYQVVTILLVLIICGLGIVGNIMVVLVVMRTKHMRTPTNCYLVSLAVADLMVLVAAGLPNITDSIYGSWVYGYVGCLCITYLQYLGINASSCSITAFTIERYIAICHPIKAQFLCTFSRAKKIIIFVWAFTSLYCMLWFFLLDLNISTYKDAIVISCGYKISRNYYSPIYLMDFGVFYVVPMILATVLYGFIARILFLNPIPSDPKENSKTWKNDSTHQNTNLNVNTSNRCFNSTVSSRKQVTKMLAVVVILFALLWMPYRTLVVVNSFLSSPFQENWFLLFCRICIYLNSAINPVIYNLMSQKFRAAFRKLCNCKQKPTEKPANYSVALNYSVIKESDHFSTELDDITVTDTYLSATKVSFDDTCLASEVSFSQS
Progesterone receptor (Homo sapiens), sequence (P06401 whole entry, looked up): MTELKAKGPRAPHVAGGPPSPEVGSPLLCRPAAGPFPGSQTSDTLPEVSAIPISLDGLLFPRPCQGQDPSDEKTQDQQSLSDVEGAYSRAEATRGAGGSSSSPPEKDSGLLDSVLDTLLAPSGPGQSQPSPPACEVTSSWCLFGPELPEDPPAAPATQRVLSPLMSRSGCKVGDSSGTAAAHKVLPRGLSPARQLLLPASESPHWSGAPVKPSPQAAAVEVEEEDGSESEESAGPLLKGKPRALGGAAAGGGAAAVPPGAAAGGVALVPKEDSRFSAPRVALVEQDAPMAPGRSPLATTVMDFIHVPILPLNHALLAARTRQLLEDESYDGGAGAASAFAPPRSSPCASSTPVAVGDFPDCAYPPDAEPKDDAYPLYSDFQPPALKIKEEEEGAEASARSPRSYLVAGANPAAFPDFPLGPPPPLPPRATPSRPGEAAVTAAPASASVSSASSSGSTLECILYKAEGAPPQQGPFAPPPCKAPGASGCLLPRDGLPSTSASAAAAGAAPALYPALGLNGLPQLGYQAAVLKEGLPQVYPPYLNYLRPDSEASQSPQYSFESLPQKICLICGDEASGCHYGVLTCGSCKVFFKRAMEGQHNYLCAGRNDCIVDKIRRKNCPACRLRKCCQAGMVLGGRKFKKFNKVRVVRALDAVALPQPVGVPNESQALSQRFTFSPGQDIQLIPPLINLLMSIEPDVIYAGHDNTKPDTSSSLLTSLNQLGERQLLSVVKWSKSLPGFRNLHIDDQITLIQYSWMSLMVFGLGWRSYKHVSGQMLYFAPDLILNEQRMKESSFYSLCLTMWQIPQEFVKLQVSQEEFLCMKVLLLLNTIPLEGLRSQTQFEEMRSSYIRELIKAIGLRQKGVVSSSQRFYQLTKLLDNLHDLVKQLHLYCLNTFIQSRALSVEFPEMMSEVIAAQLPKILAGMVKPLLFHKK

SMILES | Potency [1] | Potency [2] | Potency [3] | Potency [4] | Potency [5] | Potency [6] | Potency [7] | Potency [8] | Potency [9] | Potency [10]
CNC(=O)c1ccccc1 | inactive | inactive | inactive | inactive | inactive | inactive | inactive | inactive | inactive | –
Cc1onc(-c2ccccc2Cl)c1C(=O)N[C@@H]1C(=O)N2[C@@H]1SC(C)(C)[C@@H]2C(=O)O | inactive | inactive | inactive | inactive | inactive | inactive | inactive | – | – | –
Nc1ccc2cc(S(=O)(=O)O)cc(O)c2c1N=Nc1ccccc1C(F)(F)F | 48.6 µM (active) | inactive | inactive | inactive | – | inactive | – | inactive | inactive | inactive
NC(=NCCCCCCN=C(N)/N=C(\N)Nc1ccc(Cl)cc1)/N=C(\N)Nc1ccc(Cl)cc1 | inactive | inactive | inactive and 55.5 µM (active) | inactive | – | 35.3 µM (active) and 48.7 µM (active) and inactive | – | – | – | inactive
CN(C)[C@@H]1C(=O)C(C(N)=O)=C(O)[C@@]2(O)C(=O)C3=C(O)c4c(O)ccc(Cl)c4[C@@H](O)[C@H]3C[C@@H]12 | inactive | inactive | inactive | inactive | inactive | inactive | – | inactive | inactive | inactive
CCCCCCC[N+](CC)(CC)CCCCc1ccc(Cl)cc1 | 26.6 µM (active) | inactive | inactive | – | inactive | inactive | – | inactive | inactive | –
CN(C)[C@@H]1C(=O)C(C(N)=O)=C(O)[C@@]2(O)C(=O)C3=C(O)c4c(O)cccc4C[C@H]3C[C@@H]12 | inactive | inactive | – | – | inactive | inactive | – | inactive | inactive | inactive
CN(C)c1ccc(SC#N)cc1 | inactive | inactive | – | inactive | inactive | inactive | inactive | inactive | inactive | inactive
CCCCCCCCn1sc(Cl)c(Cl)c1=O | inactive | inactive | – | inactive | 21.9 µM (active) | 34.7 µM (active) | – | – | inactive | inactive
N=C1C=CC(=C(c2ccc(N)cc2)c2ccc(N)cc2)C=C1 | 24.3 µM (active) | inactive | inactive | – | – | inactive | inactive | inactive | inactive | –
COc1c(C)c2c(c(O)c1C/C=C(\C)CCC(=O)O)C(=O)OC2 | inactive | inactive | – | 0.119 µM (active) | inactive | inactive | – | inactive | inactive | –
